Test results taken from PubChem BioAssay (Tox21).
Results filed as inconclusive are left out. The source made the active and inactive calls. Unless noted, calls come from the whole dose curve; as a rule, active = well fitted curve in the direction sought with a large enough effect in the repeat runs; inconclusive = weak or mixed curves; inactive = no such curve, though single readings can be large; an effect the other way counts as inactive or inconclusive.

What was measured:
[1] = A CellTox Green Cytotoxicity Assay to monitor cytotoxicity in HepG2 cells - 8 hour (AID 1224890); note: nearly all actives have a fitted effect of over 45% in size
Summary of the method: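 Nonlytic assay: viable cells exclude the dye, so fluorescence scales with cell death. HepG2 at 600 cells/well, compounds added after 5 h, signal read across 40 h.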

[2] = qHTS assay to identify small molecule antagonists of the estrogen receptor alpha (ER-alpha) signaling pathway using the BG1 cell line in the presence of 0.1 nM 17-beta-estradiol - cell viability counter screen (AID 1259241); note: nearly all actives have a fitted effect of over 40% in size
Summary of the method: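 VM7Luc4E2 cells (endogenous full-length ER-alpha, 4xERE-luciferase), cultured 5 days in charcoal-stripped serum, exposed to compounds with 0.1 nM 17beta-estradiol (final) for 22 hr at 37C. Viability read in same wells as live-cell protease fluorescence after 30 min.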

[3] = qHTS assay to identify small molecule antagonists of the androgen receptor (AR) signaling pathway using the MDA cell line in the presence of 0.5 nM R1881 - cell viability counter screen (AID 1259242); note: nearly all actives have a fitted effect of over 45% in size
Summary of the method: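 R1881 at 0.5 nM final stimulated MDA-kb2 cells during 16 hr compound treatment at 37C. Cytotoxicity read: CellTiter-Fluor fluorescence after 30 min.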

[4] = qHTS assay to identify small molecule phospholipidosis (PLD) inducers (AID 1259344; active = well fitted curve in the direction sought with a large enough effect; an effect the other way counts as inactive or inconclusive)
Summary of the method: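 HepG2 cells grown on collagen I take up LipidTOX Red while exposed to compound for 24 h; after fixation they are imaged at 20x and pit metrics are extracted.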

[5] = qHTS assay to identify small molecule HDAC inhibitors (AID 1259364);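 note: wild-type HCT-116 cells with endogenous class I/II HDAC activity; top concentration of the series differs between compounds; nearly all actives have a fitted effect of over 45% in size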
Summary of the method: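 Relative class I and II HDAC activity is taken from the luminogenic signal in HCT-116 cells, with compound exposure 2 hr and reagent development 30 min at room temperature.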

[6] = qHTS assay to identify small molecule HDAC inhibitors - cell viability counter screen (AID 1259365); note: series mostly up to about 92 µM; nearly all actives have a fitted effect of over 50% in size
Summary of the method: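 Wild-type HCT-116 cells, 1,500/well, cultured overnight, then compound-treated 2 h at 37 C. Viability measured as ATP luminescence with CellTiter-Glo after 30 min at room temperature.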

[7] = qHTS assay to identify small molecule agonists of the sonic hedgehog signaling (Shh) pathway - cell viability counter screen (AID 1259366); note: nearly all actives have a fitted effect of over 50% in size
Summary of the method: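 NIH/3T3-derived Gli1-Luc reporter cells, 2,000 per well, received compound after 4 h and were treated about 23 h at 37C. Viability measured in the same wells by CellTiter-Fluor fluorescence after 1 h.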

[8] = qHTS assay to identify small molecule antagonists of the sonic hedgehog signaling (Shh) pathway - cell viability counter screen (AID 1259367); note: nearly all actives have a fitted effect of over 55% in size
Summary of the method: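 After a 4 hr settling period, 3T3 Gli1-Luc cells were treated with DMSO-dissolved chemicals and conditioned medium, kept 24 hr at 37C in 5% CO2, and assayed for viability by CellTiter-Fluor fluorescence following 1 hr reagent incubation.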

[9] = qHTS assay to identify small molecule agonists of the sonic hedgehog signaling (Shh) pathway (AID 1259368; calls by dose curve;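 note: NIH/3T3-derived 3T3Gli1-Luc cells carrying a stable Gli1-driven firefly luciferase reporter; series mostly up to about 92 µM; nearly all actives have a fitted effect of over 15% in size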)
Summary of the method: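 Mouse fibroblast (NIH/3T3) reporter cells with stably integrated Gli1-Luc were treated 24 hr with compound; firefly luciferase luminescence served as the read-out.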

[10] = qHTS assay to identify small molecule antagonists of the sonic hedgehog signaling (Shh) pathway (AID 1259369; calls by dose curve; note: nearly all actives have a fitted effect of over 45% in size)
Summary of the method: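 Conditioned medium drives Shh signalling in 3T3Gli1-Luc cells; compounds in DMSO co-applied, 24hr at 37 C, then luciferase luminescence.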

[11] = biological target: Estrogen receptor beta (Homo sapiens) (UniProt Q92731); test: qHTS assay to identify small molecule agonists of the estrogen receptor beta (ER-beta) signaling pathway (AID 1259377; active = well fitted activation curve with a large enough effect in the signal ratio in the repeat runs, not every such curve was filed as active; the % refers to the signal ratio)
Sequence of Estrogen receptor beta (Homo sapiens) (Q92731 whole entry, looked up): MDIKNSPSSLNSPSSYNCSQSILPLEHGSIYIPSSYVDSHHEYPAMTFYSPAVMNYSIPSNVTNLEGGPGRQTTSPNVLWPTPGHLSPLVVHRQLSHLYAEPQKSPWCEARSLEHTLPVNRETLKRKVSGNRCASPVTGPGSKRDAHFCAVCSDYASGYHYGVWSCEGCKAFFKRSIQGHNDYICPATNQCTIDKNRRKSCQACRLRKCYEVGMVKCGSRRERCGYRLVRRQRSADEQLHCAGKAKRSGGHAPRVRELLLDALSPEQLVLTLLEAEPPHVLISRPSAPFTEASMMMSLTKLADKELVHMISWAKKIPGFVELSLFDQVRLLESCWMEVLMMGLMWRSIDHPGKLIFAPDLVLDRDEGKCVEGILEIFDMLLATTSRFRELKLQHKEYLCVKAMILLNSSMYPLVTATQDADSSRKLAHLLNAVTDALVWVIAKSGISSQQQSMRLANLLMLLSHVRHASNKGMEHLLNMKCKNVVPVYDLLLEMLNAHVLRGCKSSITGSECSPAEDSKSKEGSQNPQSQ
Summary of the method: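 ER-beta-UAS-bla HEK293T cells in medium with 2% charcoal-stripped FBS were exposed to compounds for 16 h at 37C. Beta-lactamase reporter activity was read as fluorescence after 2 h with LiveBLAzer B/G FRET substrate at room temperature.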

[12] = biological target: Estrogen receptor beta (Homo sapiens) (UniProt Q92731); test: qHTS assay to identify small molecule antagonists of the estrogen receptor beta (ER-beta) signaling pathway (AID 1259378; active = well fitted inhibition curve with a large enough effect in the signal ratio in the repeat runs, not every such curve was filed as active; the % refers to the signal ratio)
Summary of the method: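 ER-beta-UAS-bla HEK293T (GripTite) cells in 2% charcoal-stripped FBS medium were preincubated 6 hr at 37C, dosed with compound, then stimulated with 1 nM E2 (final) for 16 hr; beta-lactamase reporter read by B/G FRET fluorescence after 2 hr substrate loading.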

[13] = qHTS assay to identify small molecule agonists of the androgen receptor (AR) signaling pathway in the presence of an antagonist - cell viability counter screen (AID 1259379);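 note: MDA-kb2 human breast cancer cells carrying an MMTV luciferase reporter; series mostly up to about 92 µM; nearly all actives have a fitted effect of over 25% in size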
Summary of the method: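 A CellTiter-Fluor read-out measured viability of MDA-kb2 reporter cells (MMTV promoter with AR and GR response elements). Treatment: nilutamide 3.0uM final with compounds at 15 concentrations, 16 hr, 37C, 0% CO2.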

[14] = qHTS assay to identify small molecule agonists of the estrogen receptor beta (ER-beta) signaling pathway - cell viability counter screen (AID 1259380); note: nearly all actives have a fitted effect of over 30% in size
Summary of the method: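 Cells used were ER-beta-UAS-bla HEK293T in medium with 2% charcoal-stripped FBS. They were treated for 16 hr at 37C. Viability came from CellTiter-Glo luminescence.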

[15] = qHTS assay to identify small molecule antagonists of the estrogen receptor beta (ER-beta) signaling pathway - cell viability counter screen (AID 1259382); note: series mostly up to about 92 µM; nearly all actives have a fitted effect of over 55% in size
Summary of the method: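 Agonist-stimulated (1nM E2) ER-beta-UAS-bla HEK293T cells are incubated with library compounds for 16 hr at 37C. Cell viability is then assessed in the reporter-assay wells by adding CellTiter-Glo and reading luminescence after 30 min.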

[16] = biological target: Estrogen receptor (Homo sapiens) (UniProt P03372); test: qHTS assay to identify small molecule antagonists of the estrogen receptor alpha (ER-alpha) signaling pathway using the BG1 cell line in the presence of 0.1 nM 17-beta-estradiol (AID 1259244); note: nearly all actives have a fitted effect of over 50% in size
Sequence of Estrogen receptor (Homo sapiens) (P03372 whole entry, looked up): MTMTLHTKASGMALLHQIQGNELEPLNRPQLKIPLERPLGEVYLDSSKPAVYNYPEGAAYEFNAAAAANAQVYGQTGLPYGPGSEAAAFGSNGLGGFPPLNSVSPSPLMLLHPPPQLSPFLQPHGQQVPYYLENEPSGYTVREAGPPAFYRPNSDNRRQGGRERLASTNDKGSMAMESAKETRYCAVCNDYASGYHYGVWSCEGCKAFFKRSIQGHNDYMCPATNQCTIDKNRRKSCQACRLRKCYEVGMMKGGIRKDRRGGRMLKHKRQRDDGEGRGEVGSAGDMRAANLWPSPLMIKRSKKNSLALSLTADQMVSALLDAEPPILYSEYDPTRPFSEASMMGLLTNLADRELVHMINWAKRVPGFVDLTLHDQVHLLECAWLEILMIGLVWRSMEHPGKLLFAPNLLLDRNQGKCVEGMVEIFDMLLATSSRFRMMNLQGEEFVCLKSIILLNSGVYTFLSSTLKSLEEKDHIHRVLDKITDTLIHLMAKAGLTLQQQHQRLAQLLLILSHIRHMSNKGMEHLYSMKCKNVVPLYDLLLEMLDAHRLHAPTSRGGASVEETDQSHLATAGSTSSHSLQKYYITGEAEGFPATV
Summary of the method: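 VM7Luc4E2; 4xERE-luciferase; 0.1 nM E2 final; 22 h co-incubation, 37C; ONE-Glo luminescence after 30 min at room temperature.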

[17] = biological target: Estrogen receptor (Homo sapiens) (UniProt P03372); test: qHTS assay to identify small molecule agonists of the estrogen receptor alpha (ER-alpha) signaling pathway in the presence of an antagonist (AID 1259383; calls by dose curve; note: top concentration of the series differs between compounds; nearly all actives have a fitted effect of over 15% in size)
Summary of the method: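 Using VM7Luc4E2 cells seeded 24hr before treatment, antagonist ICI-182,780 (10.0nM final) was added, followed by compounds at 15 concentrations. Plates incubated 22hr; ONE-Glo luminescence quantified reporter activity.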

[18] = qHTS assay to identify small molecule agonists or antagonists of the thyroid stimulating hormone receptor (TSHR) signaling pathway - wild type cell line counter screen (AID 1259384; calls by dose curve)
Summary of the method: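 Wild-type HEK293 cells were plated 18 h at 37 C/5% CO2, pin-dosed with compound plus Ro20-1724 medium, held 30 min at room temperature, then given cAMP-d2 and anti-cAMP-cryptate; fluorescence was read after 1 h. Fifteen concentrations, triplicate.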

Measured: Potency

CC(C)NCC(O)COc1ccc(CCOCC2CC2)cc1 (stereo unspecified)
not listed: [16] | [17] | [18]
inactive: all other assays above

CS(=O)(=O)c1ccc([C@@H](O)[C@@H](CF)NC(=O)C(Cl)Cl)cc1
not listed: [9] | [10] | [11] | [12] | [14]
inactive: all other assays above

CC(C)CC(=O)OCc1ccccc1
not listed: [4] | [18]
inactive: all other assays above

COc1cc(C)ccc1C(C)C
not listed: [4] | [9] | [14]
inactive: all other assays above

O=C1CCCCCCCCCCC(=O)OCCO1
not listed: [4] | [10]
inactive: all other assays above

Cc1ccc(C)c(N)c1
not listed: [4] | [8]
inactive: all other assays above

C=CCCCCCCCCO
not listed: [4] | [12]
inactive: all other assays above

Clc1cccc(-c2cc(Cl)cc(Cl)c2)c1
not listed: [4] | [9] | [11] | [12] | [14]
inactive: all other assays above

O=S(=O)(O)C(F)(F)F
not listed: [4] | [10]
inactive: all other assays above
